# Out of some 330,000 compounds screened, about 4,200 (1.3%) were called active. Another 6% or so got no clear call; they are omitted. Calls follow the shape of the dose curve; as a rule, active = well fitted activation curve with a large enough effect; inconclusive = small, poorly fitted or top-dose-only effect; inactive = no such curve, though single readings can be large or run the other way. Shown is part of a subset that was picked to be rich in actives. A call without a number means that no potency is given here.
# Experiment: qHTS screen for small molecules that induce genotoxicity in human embryonic kidney (HEK293T) cells expressing luciferase-tagged ELG1; also: nearly all actives have a fitted effect of over 60% in size
# Conditions: HEK293T ELG1-luciferase reporter, luminescence, 16 h; series mostly up to 46 µM
# From the text: NIH Molecular Libraries Probe Production Network [MLPCN] NIH Chemical Genomics Center [NCGC] MLPCN Grant: 1 R03 MH092164-01 Assay Provider: Kyungjae Myung, NHGRI, NIH Keywords: MLPCN, qHTS, NCGC, genotoxicity, cancer Assay Overview: Cancer cells divide rapidly compared to normal cells in the body. During cell division, cancer cells need to duplicate their genome by DNA replication. The failure of genome duplication leads to cancer cells' death. Therefore, inhibitors of DNA replication could specifically kill cancer cells. Based on this concept, many chemotherapeutic agents were developed and have been used to treat cancer patients. However, there are a limited number of agents available in the clinical setting, and some of those that do exist have low efficacy and severe side effects. Therefore, if we can find the compounds that effectively block DNA replication either by directly damaging DNA or by inhibiting other cellular mechanisms, the options for cancer treatment will be broadened. With this in mind, we developed a quantitative high-throughput ELG1-luciferase reporter gene assay. Since the level of human ELG1 protein is enhanced in response to genetic stresses, increases in luciferase activity can be used to identify compounds that cause genetic stress.
# Assay Protocol Summary: For genotoxicity screening, 2,000 cells in 5 uL/well were dispensed into white, solid-bottom 1536-well plates using a solenoid-based dispenser. Following transfer of 23 nL compound or DMSO vehicle by a pin tool, the plates were incubated 16 hr at 37 °C and 5% CO2. 5 ul ONE-Glo (Promega) was then added to each plate and following a 30 min incubation at room temperature, luciferase activity was quantified on a ViewLux CCD-based plate reader.
# Potency is read from the fitted curve at half-maximal effect.
row,Compound,Potency
1,CC(C)=C(NC(=O)c1ccccc1)C(=O)N/N=C(\C)c1ccccc1O,inactive
2,Cc1ccc(S(=O)(=O)NC[C@H]2O[C@@H](n3cnc4c(N)ncnc43)[C@H](O)[C@@H]2O)s1,inactive
3,COc1cc(SC)ccc1C(=O)N(Cc1ccccc1)c1ccccc1,inactive
4,CCC(CO)Oc1cc(NC(=O)c2ccc(Cl)cc2)c2ncn(C(C)C)c2c1 (stereo not given),inactive
5,CCC(=O)c1ccc(OCC(=O)OCC(=O)N2CCc3ccccc3C2)cc1,inactive
6,Cc1ccc(C)c(N2CCN(C(=O)CCc3nc(-c4cccc(C(F)(F)F)c4)no3)CC2)c1,inactive
7,CC(C)Cn1c(SCC(=O)Nc2ccc(Cl)cc2F)nc(O)cc1=O,inactive
8,COc1ccc(C(=O)Nc2cc(S(=O)(=O)N3CCCC3)ccc2Cl)cc1,inactive
9,CC(=O)Nc1ccc(NC(=S)NC(=O)/C=C/c2ccccc2)cc1,inactive
10,CCN(CC)C(=O)[C@H]1CC(CC(=O)NCc2ccco2)C(=O)N2CCc3c([nH]c4ccccc34)[C@]12C (stereo not given in full),inactive
11,C/C(=N\Nc1ccc(S(N)(=O)=O)cc1[N+](=O)[O-])c1cccs1,inactive
12,C[C@H](NS(=O)(=O)c1ccc(Cl)cc1)C(=O)OCC(=O)N1CCOCC1,inactive
13,O=C(c1cnn(-c2ccc(Cl)cc2)c1)c1ccccc1O,7.3 µM (active)
14,Cc1cc(C(=O)NCCc2ccc(Cl)cc2)n(-c2ccccc2)n1,inactive
15,CCOc1ccccc1-c1cc(C(=O)N2CCOCC2)c2ccccc2n1,inactive
16,Cc1c(C(=O)Nc2ccccn2)oc2ccc(Br)cc12,9.2 µM (active)
17,OC(c1nnc(-c2ccccc2)o1)c1cccs1 (stereo not given),inactive
18,O=C(CN1C(=O)NC2(CCCCCC2)C1=O)Nc1ccc([N+](=O)[O-])cc1,inactive
19,COc1ccc(S(=O)(=O)Nc2cccc3c2O[C@H](CN(C)S(=O)(=O)c2ccc(OC)cc2)[C@@H](C)CN([C@H](C)CO)C3=O)cc1,inactive
20,CN(C)S(=O)(=O)c1ccc2oc(SCC(=O)Nc3ccccc3F)nc2c1,10.3 µM (active)
21,CCc1c(C)sc(NC(=O)c2cccs2)c1C(N)=O,18.4 µM (active)
22,O=C(Nc1nc2ccccc2s1)c1ccc2c(c1)OCO2,0.58 µM (active)

row,Compound,Potency
1,CCOc1ccc(C(=O)Nc2ccncc2)cc1,inactive
2,C=CC[C@@H](CC(=O)NCCO)C(=O)N[C@H](C)COC(=O)[C@@H](CC=C)CC(=O)OC(C)(C)C,inactive
3,O=C(NNc1ncnc2c1cnn2-c1ccccc1)c1ccco1,inactive
4,Cc1cccc(Nc2nc(-c3ccccc3)cs2)n1,2.91 µM (active)
5,COC(=O)CSc1nnc(-c2cccnc2)o1,inactive
6,Cc1ccnc(NC(=O)CCNS(=O)(=O)c2ccc(C)c(C)c2)c1,1.64 µM (active)
7,O=C(Nc1cccc(NC(=O)c2ccco2)c1)c1cnccn1,inactive
8,CCOC(=O)[C@H]1[C@H]2COc3ccccc3[C@@H]2N2C(=O)CN(Cc3ccccc3)C(=O)[C@@]12C,inactive
9,COc1ccc(S(=O)(=O)N2CCN(c3cnccn3)CC2)cc1,inactive
10,O=C(COC(=O)COc1cc(Cl)c(Cl)cc1Cl)NC1CC1,inactive
11,COc1ccc(-c2noc(-c3cccc(OC)c3OC)n2)cc1OC,3.26 µM (active)
12,CCN(CC)C(=O)[C@H]1C[C@H](CC(=O)NCC23CC4CC(CC(C4)C2)C3)C(=O)N2CCc3c([nH]c4cc(CCC(=O)N(C)C)ccc34)[C@]12C,inactive
13,O=C(CN1CCN(c2ccccn2)CC1)N1CCc2ccccc21,inactive
14,O=C(Nc1ccccc1N1CCOCC1)c1csc2c1CCCC2,inactive
15,CCOC(=O)C1CCN(CC(=O)Nc2ccc(OC)c(S(=O)(=O)N3CCCCC3)c2)CC1,inactive
16,Nc1ncnc2c1ncn2[C@@H]1O[C@H](CNS(=O)(=O)c2ccc(-c3ccno3)s2)[C@@H](O)[C@H]1O,inactive
17,COC(=O)[C@]1(CC(C)C)N[C@H](c2ccc(SC3CCCCC3)cc2)[C@@H]2C(=O)N(C)C(=O)[C@@H]21,inactive
18,COc1cc(OC)cc(-c2sc3ccc(OC)cc3c2-c2ccc3cc[nH]c3c2)c1,inactive
19,O=C(COc1ccc(F)cc1Br)NCC1COc2ccccc2O1 (stereo not given),inactive
20,COc1ccc(-c2cc(C(=O)N3CCN(c4ccc(F)cc4)CC3)no2)cc1,inactive
21,Cc1nc2cc(-c3ccc(F)cc3)nn2c(N2CCOCC2)c1C,inactive
22,Cc1nn(C)cc1/C=N/NC(=O)c1sc2ccccc2c1Cl,inactive

row,Compound,Potency
1,COC(=O)CCNc1ccc2c(c1)OCCO2,9.2 µM (active)
2,COc1ccc(S(=O)(=O)N2CCOCC2)cc1NC(=O)c1ccc(OCC(C)C)c(OC)c1,inactive
3,CN[C@H](C(=O)NC[C@H]1O[C@@H](n2cnc3c(N)ncnc32)[C@H](O)[C@@H]1O)[C@@H](C)OCc1ccccc1,inactive
4,O=C(NOCc1ccccc1)c1cccc([N+](=O)[O-])c1,inactive
5,CCS(=O)(=O)Nc1cccc(-c2cc(-c3ccccc3)c3cc(C)ccc3n2)c1,inactive
6,CCOc1ccc(Br)cc1S(=O)(=O)Nc1ccc(S(=O)(=O)Nc2cc(C)on2)cc1,inactive
7,Cc1ccc(OCCCC(=O)NC(C)c2ccccc2)c(C)c1 (stereo not given),inactive
8,Nc1ccc(-c2sc(N)nc2-c2ccccc2)cc1,inactive
9,COc1cc(C(=O)OCc2cc(=O)n3ccsc3n2)ccc1OC(C)C,inactive
10,COc1ccc(CC(=O)N[C@@H]2c3cc(OC)c(OC)cc3C[C@H]2OCc2ccccc2)cc1,inactive
11,Cc1ncc(CC(=O)n2cc(C(=O)c3cc(Cl)ccc3O)cn2)s1,inactive
12,Cc1ccc(Oc2nc(-c3ccccn3)nc3ccccc23)cc1,inactive
13,O=c1c2c(nc3cc(-c4cccc(Cl)c4)[nH]n13)CCCC2,0.517 µM (active)
14,CC(C)C(NC(=O)c1c(F)cccc1F)C(=O)NNC(=O)c1ccccc1 (stereo not given),inactive
15,CCN(C[C@H]1N[C@@](Cc2ccccc2)(C(=O)OC)[C@H]2C(=O)N(Cc3ccccc3)C(=O)[C@@H]12)C(=O)c1ccc(C)cc1,inactive
16,O=C(COC(=O)c1n[nH]c2ccccc12)Nc1ccccc1Br,inactive
17,CSCCC1NC(=O)N(CC(=O)Nc2cccc(S(=O)(=O)N3CCCCCC3)c2)C1=O (stereo not given),inactive
18,C[C@H](CO)N1C[C@H](C)[C@H](CN(C)C(=O)Nc2ccc(C(F)(F)F)cc2)Oc2c(NC(=O)c3ccncc3)cccc2C1=O,inactive
19,Cc1ccccc1C(=O)Nc1ccccc1Sc1ccccc1,inactive
20,Cc1ccc(-c2csc(-c3c[nH]c4ccccc34)n2)cc1,23.1 µM (active)
21,O=C(Nc1ncccc1O)c1ccc(C(=O)c2ccccc2)cc1,18.3 µM (active)

# Source: PubChem BioAssay AID504466 (National Center for Advancing Translational Sciences (NCATS), 2011)
